# Assay outcomes from PubChem.
# Hits are enriched below; roughly 19% of the tested compounds scored in any of these assays.
# IL-1B inflam inh: qHTS for Inhibitors of Inflammasome Signaling: IL-1-beta AlphaLISA Primary Screen; THP-1 LPS/ATP IL-1B secretion, AlphaLISA, 16 h; stronger effect = lower value; activity change, % at 57.5 µM; hit rate 4.7% among 360,000; AID 743279, 2014; in the data active means activity change below about -50%; inconclusive means mostly about -30% to -49%; further: on the % scale 0 is the no-effect control and ±100 the full control effect
#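 Secreted IL-1B measured by AlphaLISA bead assay after 16 h compound exposure of THP-1 cells; compounds (final up to 57.5 uM) added 1 h before LPS (250 ng/mL) and ATP (1.25 mM) stimulation; lower signal means less secretion.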
# TDP1 cell CPT: qHTS for Inhibitors of human tyrosyl-DNA phosphodiesterase 1 (TDP1): qHTS in cells in presence of CPT. Potency, µM (top dose mostly 46.2 µM), without a hit: at the highest dose activity change, negative = growth inhibition, usual class: inhibitors. chicken DT40 Tdp1-/-;hTDP1 cells + 20 nM CPT, ATP luminescence, 48 h. AID 686979, 2013. hit rate 12% among 420,000; further: potency means the concentration at half of the fitted maximal effect; on the % scale 0 is the no-effect control and ±100 the full control effect; nearly all actives have a fitted effect of over 55% in size
#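 Cell growth measured by CellTiter-Glo luminescence after a minimum 48 h, 37 C compound exposure with 20 nM CPT in Tdp1-knockout DT40 cells stably expressing hTDP1, seeded 400/well; qHTS titration format.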
# HepG2 tox: qHTS for Inhibitors of TGF-b: Cytotox Counterscreen. HepG2 CAGA-GFP viability, ATP luminescence, 18 h. Potency, µM (series often up to 46.1 µM), for inactives: at the top dose activity change, negative = cytotoxicity, usual class: cytotoxic. hit rate 0.76% among 410,000. AID 588856, 2011; further: potency means the concentration at half of the fitted maximal effect
#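 CellTiter-Glo luminescence gave cytotoxicity after 18 hours at 37 degrees C. The cells were HepG2 CAGA-GFP in 1% FBS DMEM, stimulated with 500 pg/mL TGF-beta after compound addition. %Activity was normalised to no-cell wells (complete cell-killing) and DMSO (no toxicity), and curves were fitted and classified.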
# DT40 TDP1 no CPT: qHTS for Inhibitors of human tyrosyl-DNA phosphodiesterase 1 (TDP1): qHTS in cells in absence of CPT; DT40 Tdp1-/- hTDP1 cells, no CPT, ATP luminescence, 48 h; Potency, µM (titrated, usually from 46.2 µM), for the others: top-dose activity change, negative = growth inhibition, hits mostly inhibitors; hit rate 15% among 420,000; AID 686978, 2013; further: potency means the concentration at half of the fitted maximal effect; on the % scale 0 is the no-effect control and ±100 the full control effect; nearly all actives have a fitted effect of over 55% in size
#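 Stably hTDP1-transfected Tdp1-null chicken DT40 cells were treated with library compounds minus camptothecin and grown for at least 48 hr at 37 °C, after which cellular ATP was quantified by luminescence.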
# TGFb SMAD3 inh: qHTS for Inhibitors of TGF-b; HepG2 CAGA-GFP TGF-b/SMAD3 reporter, GFP fluorescence, 18 h; TGF-beta stimulated, 500 pg/mL final; Potency, µM (titrated, usually from 46.1 µM), for the others: top-dose activity, negative = inhibition, hits mostly inhibitors; hit rate 1.2% among 410,000; further: potency means the concentration at half of the fitted maximal effect; on the % scale 0 is the no-effect control and ±100 the full control effect; nearly all actives have a fitted effect of over 65% in size
#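 HEPG2 CAGA-GFP cells (1000/well, DMEM with 1% FBS) were pre-incubated 2 h at 37 degrees C, given compound by pin tool, then stimulated with TGF-beta at 500 pg/mL final for 18 h before per-cell GFP fluorescence imaging.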
# S-ASM inh: Inhibitors of Secretory Acid Sphingomyelinase (S-ASM): qHTS; Sphingomyelin phosphodiesterase (Homo sapiens), P17405; AID 504937, 2011; Potency, µM (series often up to 57.5 µM), without a hit: top-dose activity change, negative = inhibition, most hits filed as inhibitors; placental ASM, HMU-PC fluorogenic substrate, 60 min; hit rate 0.006% among 340,000; further: potency means the concentration at half of the fitted maximal effect
# Target sequence (P17405 47-631 limits assumed): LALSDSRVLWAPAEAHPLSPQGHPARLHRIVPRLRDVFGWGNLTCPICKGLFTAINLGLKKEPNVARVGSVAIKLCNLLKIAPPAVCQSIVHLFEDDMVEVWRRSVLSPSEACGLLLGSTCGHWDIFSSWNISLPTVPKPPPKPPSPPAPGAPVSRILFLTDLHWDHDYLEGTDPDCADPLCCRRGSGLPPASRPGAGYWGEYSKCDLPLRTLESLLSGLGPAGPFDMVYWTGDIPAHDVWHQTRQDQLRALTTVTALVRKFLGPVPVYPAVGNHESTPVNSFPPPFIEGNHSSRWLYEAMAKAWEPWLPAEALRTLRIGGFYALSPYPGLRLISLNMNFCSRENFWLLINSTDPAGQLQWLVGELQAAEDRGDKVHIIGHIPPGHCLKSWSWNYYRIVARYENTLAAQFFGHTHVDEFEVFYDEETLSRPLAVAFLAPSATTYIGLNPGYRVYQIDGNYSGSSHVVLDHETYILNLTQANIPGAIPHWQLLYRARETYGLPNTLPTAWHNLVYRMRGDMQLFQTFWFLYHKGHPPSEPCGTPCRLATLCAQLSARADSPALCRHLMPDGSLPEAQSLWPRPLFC
#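 qHTS format. ASM enzyme prepared from human placenta hydrolyses the fluorogenic substrate HMU-PC0 (9 uM final) over 60 min at 37 °C after a 10 min compound preincubation.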
# Numbers without * were called inactive; u = inconclusive; x = no result given; [ ] = dose if it differs, or a comment. Unless noted, the call rests on the fitted dose curve; in most records, active means well fitted curve in the direction sought with a large enough effect; inconclusive means small, poorly fitted or top-dose-only effect, or another doubt; inactive means no such curve, though single readings can be large; an effect the other way counts as inactive or inconclusive.
SMILES,IL-1B inflam inh,TDP1 cell CPT,HepG2 tox,DT40 TDP1 no CPT,TGFb SMAD3 inh,S-ASM inh
COc1ccc(NC(=O)N(C)C[C@H]2Oc3ccc(NC(=O)Nc4c(C)noc4C)cc3C(=O)N([C@H](C)CO)C[C@@H]2C)cc1,11,2%,5%,-4%,12%,0%
COCCCNC(=O)COc1cc2c(c3oc(=O)c(C)c(C)c13)CCC(C)(C)O2,-7,u,-19%,2.1µM*,0%,90%
COc1cccc(C(=O)C2CCCN(Cc3cn(C)nc3-c3ccccc3)C2)c1 (configuration not stated),-11,23µM*,4%,u,8%,-2%
Cc1ccc(-n2ncc(C(=O)N3CCN(c4cccc(C)c4)C(C)C3)c2C2CCN(C(=O)OC(C)(C)C)CC2)cc1 (configuration not stated),x,15µM*,-27%,23µM*,-17%,x
O=C(O)CCNC(=O)OCC1c2ccccc2-c2ccccc21,30,8.2µM*,-24%,u,-2%,0%
O=c1c2ccccc2cnn1CCOc1cccc(Br)c1,6,0%,-27%,u,3%,-3%
COc1ccc(-c2cc(C(=O)N3CC4(C)CC3CC(C)(C)C4)no2)cc1 (configuration not stated),-53*,u,1%,u,6%,-2%
Cc1ccc(C(=O)NC(=S)Nc2ccc(-c3ccc(CO)o3)cc2)cc1,0,u,-18%,10µM*,-2%,-2%
COc1cc(OC)cc(-c2c(-c3ccc(F)cc3)c3cc(-c4ccc(OC)nc4)ccc3n2C)c1,6,u,3%,23µM*,-6%,13%
COC(=O)COc1ccc(Oc2nc(NC(C)(C)C)nc(N(C)C)n2)nn1,x,1%,1%,-28%,-3%,x
Cc1ccc(NC(=O)c2ccccc2CCc2ccccc2)c(C)c1,0,-10%,-30%,-26%,-18%,1%
CCc1c(C)nc2c(Br)cccc2c1SCCC#N,3,u,-1%,u,-23%,-4%
COc1cc(NC(=O)C2=CC(c3ccc(F)cc3)=NS(=O)(=O)N2C)cc(OC)c1OC,x,u,3%,23µM*,0%,x
CCN=C(NCC)SC1CC(=O)N(c2ccccc2)C1=O (configuration not stated),28,-3%,2%,-1%,-4%,4%
O=c1cc(O)c2sc(Nc3cccc(C(F)(F)F)c3)nc2[nH]1,-26,12µM*,-4%,7.3µM*,0%,2%
Cc1nc(Sc2ccccc2)c(C#N)c(C)c1[N+](=O)[O-],x,u,-38%,16µM*,-15%,-4%
O=C(CSc1cn(CC(=O)N2CCCC2)c2ccccc12)Nc1cc(C(F)(F)F)ccc1Cl,x,18µM*,-20%,u,u,x
Cc1cc(N/N=C/c2cccc(Cl)c2)nc(-n2nc(C)cc2C)n1,8,0.58µM*,-41%,0.82µM*,-21%,-3%
COc1ccc(N(C(=O)C(C)C)S(=O)(=O)c2ccc3ccccc3c2)cc1,26,15µM*,-7%,u,u,1%
COc1ccc(Nc2cnn(-c3nc4ccccc4s3)c(=O)c2Cl)cc1,-81*,2.1µM*,-8%,4.1µM*,u,-8%
CN(C)c1cccc2c1c(NC(=O)Nc1ccc(F)cc1F)nn2C,-53*,u,-15%,u,-24%,-2%
CC1(C(=O)NS(=O)(=O)c2ccc(Cl)cc2)CCN1C(=O)Cc1ccc(Cl)cc1Cl (configuration not stated),-26,-1%,-1%,-4%,21%,x
COc1ccc2[nH]c(C(=O)NCCN3CCCCC3)cc2c1,21,19%,7.9µM*,3%,-9%,2%
Cc1ccc2c(C)[nH]c(=O)cc2c1,34,7.3µM*,-9%,7.3µM*,-7%,0%
Cc1ccc(NC(=O)CN2C(=O)CSc3ccc(S(=O)(=O)N(C)C)cc32)cc1C,x,16µM*,-27%,u,u,x
SMILES,IL-1B inflam inh,TDP1 cell CPT,HepG2 tox,DT40 TDP1 no CPT,TGFb SMAD3 inh,S-ASM inh
COc1ccc(C(=O)Nc2cccc(/C(C)=N\NC(=O)c3ccoc3C)c2)cc1OC,-50*,u,-30%,u,-6%,-1%
O=[N+]([O-])c1ccc(O)c(C2=NNC(c3ccccc3F)C2)c1 (configuration not stated),-58*,23µM*,-38%,16µM*,13µM*,-5%
COc1ccccc1CNC(=O)c1cnn(-c2nccc(-c3cccs3)n2)c1C,x,18µM*,x,u,x,x
COc1ccc(-c2ccc(C(=O)N3CCN(C)CC3)c3occc23)c(C)c1,6,15µM*,-7%,6.5µM*,9%,x
COC(=O)c1ccccc1NC(=S)NC(=O)c1ccccc1C,-8,23µM*,-8%,-20%,-13%,-4%
Cc1ccc(-c2nc3ccc(Cl)cc3n2OC(C)C(=O)O)cc1 (configuration not stated),0,-10%,-2%,13%,9%,7%
O=C(N/N=C/c1cn(-c2cccs2)nc1-c1ccccc1)c1ccccc1Br,u,23µM*,-1%,23µM*,-4%,u
Cc1cc(C)cc(NC(=O)c2cc(S(=O)(=O)N3CCOCC3)cn2C)c1,x,8%,-3%,-12%,0%,x
CC1CCN(c2nc3nonc3nc2Nc2ccc(F)cc2)CC1,-76*,13%,2%,u,u,-6%
C(=C\c1ccnc2ccccc12)/c1ccc(N2CCN(c3ccc(/C=C/c4ccnc5ccccc45)cc3)CC2)cc1,x,5µM*,-40%,6.3µM*,-4%,x
Cc1ccc(S(=O)(=O)N2CCN(C(=O)c3ccc([N+](=O)[O-])cc3)C2)cc1,7,-11%,-8%,-20%,5%,2%
CC(=O)c1cc(-c2ccc(F)cc2)n(CC(=O)NC(C)c2ccccc2)c1C (configuration not stated),x,u,-28%,u,0%,x
CC(C)N1C[C@@H](Sc2ccccn2)C[C@H]1C(=O)Nc1ccc2c(c1)Nc1ccccc1CC2,x,11%[9.04 µM],x,-10%,x,x
